# Rows were chosen to be rich in hits. Some 1.7% of all compounds tested hit in one or more screens of this group.
# Measles CPE – protection of cells from measles virus. protection (pct of control), % at 4 µM. Measles virus-infected cells, CPE protection, absorbance. hit rate 1.5% among 140,000; in the data active = protection mostly above about 24%, no sharp cut-off; inactive = mostly below about 26%
# PTPN22 act – increases human PTPN22 phosphatase activity; Q9Y2R2; recombinant LYP, DiFMUP fluorescence; 0 = plate median, 100 = signal doubled; activation, % at 2 µM; hit rate 0.11% among 96,000; AID 697;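 active = activation at 2 µM above a set limit, the mean plus 5 SD, cut at about 37% in these data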
# Target sequence (Q9Y2R2 whole entry, looked up): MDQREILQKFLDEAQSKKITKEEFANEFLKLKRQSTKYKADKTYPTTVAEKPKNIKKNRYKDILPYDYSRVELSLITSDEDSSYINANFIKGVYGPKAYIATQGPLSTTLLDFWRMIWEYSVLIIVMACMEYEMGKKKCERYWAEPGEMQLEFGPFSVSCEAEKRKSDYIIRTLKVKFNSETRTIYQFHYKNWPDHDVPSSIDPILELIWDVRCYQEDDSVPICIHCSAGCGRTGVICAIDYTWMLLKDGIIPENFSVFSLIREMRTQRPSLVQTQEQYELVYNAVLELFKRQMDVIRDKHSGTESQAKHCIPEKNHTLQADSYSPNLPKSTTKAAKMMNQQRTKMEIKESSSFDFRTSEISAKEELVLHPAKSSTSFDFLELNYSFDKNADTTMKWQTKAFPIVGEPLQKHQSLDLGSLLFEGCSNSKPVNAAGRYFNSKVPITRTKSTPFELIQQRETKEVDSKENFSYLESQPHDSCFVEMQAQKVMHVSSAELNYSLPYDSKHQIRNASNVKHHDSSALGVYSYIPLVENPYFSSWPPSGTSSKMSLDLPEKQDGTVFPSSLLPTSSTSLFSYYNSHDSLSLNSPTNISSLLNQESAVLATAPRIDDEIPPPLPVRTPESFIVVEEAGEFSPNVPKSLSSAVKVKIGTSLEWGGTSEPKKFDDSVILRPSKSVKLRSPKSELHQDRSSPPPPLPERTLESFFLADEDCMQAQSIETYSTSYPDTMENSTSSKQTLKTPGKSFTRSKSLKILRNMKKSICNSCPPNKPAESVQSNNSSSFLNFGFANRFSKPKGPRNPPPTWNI
# PTPN22 inh 2 – LYP (human) phosphatase inhibition; Q9Y2R2; recombinant LYP catalytic domain, DiFMUP fluorescence; inhibition, % at 2 µM; hit rate 0.21% among 96,000;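 active = inhibition at 2 µM at or above a set limit, the screen mean plus 3 SD, cut at about 24% in these data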;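 also: 0% = DMSO with enzyme and 100% = enzyme fully blocked by orthovanadate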
# sEH activator – activators of human soluble epoxide hydrolase. purified human sEH enzymatic activity, activator screen. activation, % at 2 µM. hit rate 0.04% among 91,000. AID 717; in the data active = activation above about 37%
# sEH inhibitor – inhibitors of human soluble epoxide hydrolase; inhibition, % at 2 µM; recombinant human sEH enzymatic activity assay; hit rate 0.34% among 91,000; AID 707; in the data active = inhibition above about 80%
# * marks the source's active call; other numbers are inactive results; x = no result given.
SMILES,Measles CPE,PTPN22 act,PTPN22 inh 2,sEH activator,sEH inhibitor
O=S(=O)(NCC1CCCO1)c1ccc(S(=O)(=O)N(Cc2ccccc2F)C2CCCCC2)cc1 (stereo unspecified),x,2.2,-1.8,-20.7,25.1
CCCCCCCCC[n+]1cccc2c3ccccc3ccc21,28.9*,-2.0,5.2,13.3,-12.1
Cc1ccc(/C=N/NC(=O)CSCc2ccc(Cl)cc2)cc1,1.3,15.6,-13.2,-49.5,49.9
Cc1ccccc1OCC(=O)Nc1ccc(S(=O)(=O)Nc2ccccn2)cc1,25.4,x,x,x,x
COc1ccc(C(=O)Nc2ccc(-c3ccc(NC(=O)c4ccc(OC)cc4)c(OC)c3)cc2OC)cc1,12.1,x,x,x,x
CCn1c(SCC(=O)Nc2cc(C)on2)nc2sc3c(c2c1=O)CCCC3,13.9,5.1,-8.5,-2.1,0.5
Cc1nc(-c2cccc(NC(=O)c3cccs3)c2)cs1,3.2,0.7,-4.3,-4.0,5.4
Cc1ccc(C(=O)OCC(=O)NCc2ccco2)cc1,12.4,15.0,-12.2,8.5,-9.5
C=CCN(c1ccc(C(=O)Nc2ccc(C)c(C)c2)cc1)S(C)(=O)=O,32.7,x,x,x,x
COc1ccc(C(C)(C)C)cc1NC(=O)C1CC=CCC1C(=O)O (stereo unspecified),14.9,-9.0,6.4,-9.6,9.2
Cc1ccc(Nc2cc(C)nn2-c2nc(C)cc(=O)[nH]2)cc1,3.3,-27.3,25.5*,x,x
Cc1ccc(-c2nnc(CSc3nnc(COc4cccc5ccccc45)n3-c3ccccc3)o2)cc1,2.9,-33.4,33.2*,-0.4,-1.4
COCCn1c(SC(C)C(=O)Nc2ncc(Cl)cc2Cl)nc2ccccc21 (stereo unspecified),52.6*,-5.9,6.8,1.4,-3.2
Cc1ccc(S(=O)(=O)N2CCCCC2)cc1NC(=O)c1ccc2c(=O)n3c(nc2c1)CCCCC3,6.7,x,x,x,x
CCOC(=O)c1[nH]c(=O)[nH]c1COC(=O)c1cc2ccccc2o1,39.7*,-4.4,-0.6,-8.0,7.6
C=CCNC(=S)NNC(=O)C(CCCC)CC(C)(C)O (stereo unspecified),4.8,5.5,-6.6,-14.1,18.3
CCc1nnc(NC(=O)CCC(=O)NCCc2ccc(OC)c(OC)c2)s1,6.1,x,x,x,x
Cn1cc(S(=O)(=O)Nc2ccc(Br)cc2F)c(=O)n(C)c1=O,60.9*,-7.7,7.2,3.9,-4.7
COc1ccc(C(=O)N2N=C(c3cccc(OC)c3)CC2(O)C(F)(F)F)cc1 (stereo unspecified),9.9,x,x,x,x
CCc1sc(NC(=O)COC)nc1-c1ccccc1,28.2*,-10.6,8.1,-1.1,4.4
CC(=O)c1cccc(NC(=O)C2CCN(S(=O)(=O)c3cccs3)CC2)c1,12.8,9.1,-13.5,-27.1,24.9
COc1ccc(S(=O)(=O)N2C3CCC2CC(NC(=O)C2CC2)C3)cc1 (stereo unspecified),13.7,4.8,-6.7,-6.7,6.2
CCc1c(C)sc(NC(=O)c2ccco2)c1C(=O)N1CCOCC1,1.6,1.2,-1.1,-6.5,9.2
C=CCNC(=S)NNC(=O)c1cccn(Cc2cccc(Cl)c2)c1=O,11.6,-54.9,56.0*,4.4,-7.0
CCc1cc(-c2[nH]ncc2-c2ccc3c(c2)OCO3)c(O)cc1O,84.3*,x,x,x,x
SMILES,Measles CPE,PTPN22 act,PTPN22 inh 2,sEH activator,sEH inhibitor
COc1ccc(Cl)cc1NC(=O)C(C)N(C)Cc1cccc(Cl)c1Cl (stereo unspecified),8.4,x,x,x,x
c1csc(COc2ccccc2CNC2CCCCC2)c1,8.9,x,x,x,x
O=C(Nc1ccc2oc(-c3ccc(Cl)c(Cl)c3)nc2c1)c1ncn[nH]1,6.3,-40.5,40.3*,-1.5,-0.2
O=C(Nc1ccc2oc(-c3ccc4ccccc4c3)nc2c1)c1ccc2c(c1)OCCO2,6.3,-29.3,31.1*,-27.8,28.6
Cc1ccnc2nc(C(=O)OCC(=O)NCCc3ccccc3)nn12,3.2,x,x,x,x
OC(COCC1COc2ccccc2O1)CN1CCN(c2ccccc2F)CC1 (stereo unspecified),3.5,5.5,-3.0,47.1*,-48.3
CCCCn1nnnc1SCC(=O)Nc1sc2c(c1C#N)CCCC2,17.4,-4.7,4.4,-19.1,17.8
CCC(=O)NC(=S)N1CCN(c2ccc([N+](=O)[O-])cc2Cl)CC1,28.8*,-8.0,11.6,8.5,-7.7
COc1cc(/C=C(\NC(C)=O)C(=O)Nc2cccc(O)c2)ccc1OC(C)=O,5.9,x,x,x,x
O=C(O)Cc1cc(C(=O)Nc2ccc(Br)cc2)sc1-c1ccccc1,20.8,x,x,x,x
COc1ccc(CCNC(=O)CSc2nncs2)cc1,5.1,x,x,x,x
O=c1[nH]c(CSc2nnc(-c3ccccc3)n2-c2ccccc2)nc2ccccc12,27.9*,x,x,x,x
Cc1ccc(/C=C/c2nc3ccccc3c(=O)n2CCc2ccccc2)cc1,61.5*,x,x,x,x
CNc1cc(CSC)nc(SCc2ccc(Cl)cc2Cl)n1,26.4*,-12.0,14.0,-1.9,-0.5
c1ccc2c(N3CCCCC3)nc(N3CCCCC3)nc2c1,7.4,6.6,-9.6,9.6,-6.1
CC(=O)C1=C(C)Nc2ncnn2C1c1ccccc1Cl (stereo unspecified),100.7*,1.9,-5.5,13.1,-14.6
CNc1nc(SCc2ccc(C)cc2)nc2c1CCCC2,56.9*,6.6,-4.0,7.9,-4.8
CCN1CCc2c(sc(NC(=O)Nc3ccc(Cl)c(Cl)c3)c2C(N)=O)C1,37.8,x,x,x,x
CC(=O)c1ccc(NC(=O)C(C)OC(=O)c2ccc(NS(=O)(=O)c3ccc(F)c(F)c3)cc2)cc1 (stereo unspecified),24.6,x,x,x,x
O=C(CNC1CCCCCC1)c1cccs1,11.9,x,x,x,x
Cc1cc(/C=C2/NC(=O)N(c3ccccc3)C2=O)c(C)n1C(C)C,55.0*,x,x,x,x
S=C(Nc1ccccc1)Nc1cc(Cl)ccc1Oc1ccccc1,32.9*,-5.8,10.0,3.7,-3.5
N=C1CCCN1CC(=O)c1ccc(Br)cc1,18.1,x,x,x,x
O=C(CNC(=O)c1ccc(-c2ccccc2)cc1)OCc1c(F)cccc1Cl,3.8,x,x,x,x
CC(Sc1nc2c(c(=O)n(C)c(=O)n2C)n1Cc1cc2c(cc1Cl)OCO2)C(=O)O (stereo unspecified),53.1*,9.6,-12.5,x,x
SMILES,Measles CPE,PTPN22 act,PTPN22 inh 2,sEH activator,sEH inhibitor
COc1cccc(N=Cc2ccc(O)cc2O)c1,34.9*,x,x,x,x
CCc1ccc(C(=O)COC(=O)C(Cc2ccccc2)NC(=O)c2ccc(Cl)cc2)cc1 (stereo unspecified),45.0*,-8.8,8.5,9.5,-11.2
Cc1cc(C)cc(OCC(=O)Nc2cccc(C(=O)O)c2)c1,89.4*,-0.5,-0.5,10.0,-12.6
O=C(c1ccco1)N1CCN(CCCCOc2ccc(F)cc2)CC1,1.3,x,x,x,x
O=C(Nc1cccc(F)c1)c1cccnc1N1CCOCC1,23.7*,0.4,-1.4,0.3,0.2
O=C(NCc1ccco1)c1ccc2c(=O)n(Cc3ccco3)c(SCC(=O)N3CCCC3)nc2c1,2.4,0.2,-2.9,-4.0,3.8
CCc1n[nH]c(=S)n1/N=C/c1ccc2c(c1)OCO2,42.2*,-6.1,8.0,-7.7,6.3
Cc1n[nH]c(=O)nc1NCc1ccc(Cl)cc1,36.3*,4.8,-4.9,15.5,-14.3
CC(C)CNc1nnnc2c1sc1nc(N3CCOCC3)c3c(c12)CC(C)(C)SC3,9.6,-20.9,24.6*,0.1,3.9
Cc1ccc(NC(=S)NCCN2CCOCC2)cc1C,6.1,-16.7,19.9,38.0*,-35.3
COc1cc(NC(=O)COC(=O)CSc2cc(C)ccc2C)c(C)cc1[N+](=O)[O-],11.5,x,x,x,x

# Source: PubChem BioAssay (several laboratories)
